Data reported in the supplement of paper PMC3334620.
The full ranking holds about 33,000 sequences; the median of “E-score (-0.5 to 0.5)” is about -0.012, and the highest 2% start at about 0.27. For the sample, the highest values were picked, then their nearest neighbours and some sequences at random.

target: T1, Vhr1 (UniProt P40522); assay: PBM E-score (8-mer binding enrichment) (E-score (-0.5 to 0.5)); higher = stronger / more preferred TF binding; conditions: protein concentration: 200 nM; construct: GST-full length
T1 sequence: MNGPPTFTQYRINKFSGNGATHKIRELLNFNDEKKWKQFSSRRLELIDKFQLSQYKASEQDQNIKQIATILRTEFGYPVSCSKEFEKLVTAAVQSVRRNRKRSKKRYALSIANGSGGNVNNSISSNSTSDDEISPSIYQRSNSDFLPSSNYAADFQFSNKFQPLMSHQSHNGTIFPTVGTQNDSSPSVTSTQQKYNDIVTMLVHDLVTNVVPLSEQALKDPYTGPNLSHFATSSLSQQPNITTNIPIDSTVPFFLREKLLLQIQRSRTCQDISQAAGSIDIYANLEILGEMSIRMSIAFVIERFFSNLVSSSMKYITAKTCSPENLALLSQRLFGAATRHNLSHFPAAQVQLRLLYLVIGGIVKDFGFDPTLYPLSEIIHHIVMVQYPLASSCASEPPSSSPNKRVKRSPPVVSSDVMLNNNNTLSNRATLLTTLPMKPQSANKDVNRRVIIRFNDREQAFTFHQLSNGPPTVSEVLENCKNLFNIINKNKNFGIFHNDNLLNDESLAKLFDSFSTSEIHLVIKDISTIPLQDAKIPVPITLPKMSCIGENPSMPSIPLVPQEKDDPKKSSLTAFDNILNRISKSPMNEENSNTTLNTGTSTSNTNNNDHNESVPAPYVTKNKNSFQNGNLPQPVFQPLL
Experimental: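 Universal 'all 10-mer' protein binding microarrays (Agilent AMADID 015681) probed with GST-tagged S. cerevisiae TFs (full-length or DBD) made by in vitro transcription/translation (PURExpress), about 100-200 nM. Bound TF was detected with fluorescent anti-GST. Each ungapped 8-mer (which stands for itself and its reverse complement) is scored by the PBM enrichment score (E-score), a modified Wilcoxon-Mann-Whitney statistic from -0.5 to +0.5, computed with the Universal PBM Analysis Suite. Scale: above 0.35 generally sequence-specific binding.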

Sequence	PBM E-score
ATAGCGCC	0.0931
GCGCGAAC	0.0578
TAGCGTAA	-0.0878
GAGAGTCA	0.43
ACCGGACG	0.283
AGGAGGGA	-0.101
ACTCAGTC	0.314
AGGGGCGC	0.0808
GAATCACC	0.392
CCCCTCCC	0.171
TACTCGCA	0.263
AGGGTGGC	0.173
CGAAAGCA	-0.046
CAGGAATG	0.0121
CGACTCCG	0.391
ACGACCTA	0.143
AAGAATCA	0.222
CGCGTACG	0.0931
TCTCATCA	-0.131
CTGACTGA	0.13
TCGTCACA	0.0377
AGTATATA	0.33
GACAGCTC	-0.0639
ACTATGAC	0.286
CTGTATCA	-0.0153
CCGGAGTA	0.0674

Sequence	PBM E-score
AGTGTACG	0.163
GTTAATCA	0.296
GGTCGAAC	0.00191
GTTTGTGA	-0.0971
GACTCAAA	0.266
CGAGCAGA	0.0217
CGTGGGGA	0.0323
CGTCACCA	-0.036
GCTGACAA	-0.0645
CAGGGTCG	0.025
CACCCACC	0.317
GGTCATGA	0.239
CGAGCTCG	0.307
GGTGGTCA	0.00378
GGTTGTGA	0.143
AATAGCAC	-0.026
TACTATGA	0.317
ATAATATG	0.206
AGTCATCA	0.439
GCAAAATA	0.00706
AATCAACA	0.303
ACAGTATG	0.277
AGAGTACT	0.0467
GAATCAGC	0.307
TATCAACA	0.172
ACCCAGGA	-0.00244

Sequence	PBM E-score
GTGGACCA	0.0132
AAGTCGTA	-0.0973
GCTTGCAC	-0.0624
GCAAGTAC	-0.109
ACTGAGCT	-0.0929
GACTCGGA	0.278
TACGCCAA	-0.241
CATATCAG	-0.0382
ACCCGCGC	0.342
AGATCCCG	0.297
ATCATGGG	0.272
AAAGGCGT	-0.19
CCCCACCC	0.36
CGAGTCCC	0.186
GCAAGTCA	0.279
AACCTGAG	-0.0364
GGTCAACC	0.0175
ACGACTAA	0.194
AAATCACG	0.173
ACACGGAA	-0.0284
CCATTAGC	-0.0966
GACTACTC	0.31
ACATGTGA	0.0459
AATTTAGG	0.0535
AAGAGGAT	-0.0743
ATTAGTCG	0.279

Sequence	PBM E-score
AGAATACT	0.0167
CCAGAGCG	-0.145
TAAAGGCA	-0.226
AACGAATC	0.125
AGTGACAA	0.0325
GTGACCCA	0.267
AGTTAGTA	0.137
AGGGCTCC	-0.358
AGGGGGCA	-0.151
CCTCACAA	0.115
CGTCGAAG	0.0798
CCGGGTGA	0.208
AAGTAGAC	-0.0556
CGTGATTA	0.236
GATCATGC	0.0952
AGTCATAT	0.421
ATGAAACC	0.137
AGCTTGTA	-0.0135
AGGTGACA	0.0488
CGAATCTC	-0.0376
AGTCGGCG	0.293
GCTGAATA	0.00091
GGTGAGGA	0.00616
ACACTTAG	0.00688
AACTCAGA	0.0696
CCGCATGA	0.146

Sequence	PBM E-score
CGAATCCC	0.00269
CTTTGGCC	-0.254
AGACTAAC	0.0491
GATAATCA	0.301
CCATTCAA	0.0103
CATTCACA	0.00907
ATGAATCC	0.0842
GCTGTCAA	-0.125
CTATCGGA	-0.237
AATGGCTC	0.137
AAGGAGTC	0.203
AGGTGGAA	0.0199
ACTCTCAT	0.027
GAAGGGTA	0.0935
AAATGGAC	-0.0108
CACAATGA	0.286
GGGAATAA	-0.0372
TCTCACAA	0.0793
GGCGCTAC	-0.192
GCCGCCCA	0.128
ACTGGGTA	-0.00457
CTGACTAC	0.361
TATATACA	0.162
GAGTCAAC	0.403
CCTCGGCC	0.00422
ACCCACCC	0.397

Sequence	PBM E-score
GAGTCAGC	0.476
ACGGAGTG	0.00137
CACAGTCA	0.244
CTGGGTAC	0.196
CTAGGGGC	-0.146
AAGACTCT	0.209
CCGTGCCG	-0.00022
ATGCCTGA	0.0818
CACGGTGG	0.273
ACATCATC	0.166
AGAATCAG	0.283
AGGGTCAG	-0.161
GATAGTCC	0.0259
CGTATACG	0.107
GACTCACA	0.44
CCACCTGG	-0.0837
CATTCGCA	-0.0683
AATGTGGT	0.115
ACTCACGA	0.243
ACGCCCCA	0.112
GGATCAAC	-0.0769
AATGATAA	0.106
CGTGAGTC	0.428
ATGGGCTG	0.198
CTGAACCA	0.245
ATTCGGCC	0.0234

Sequence	PBM E-score
ATGTAGTG	0.114
ATCTTCTG	-0.113
GCAGCAAC	0.126
AGTGACTG	0.288
CCGCGCAA	-0.026
AATATCAA	0.0811
ACTCACGG	0.352
GGGCTTGA	-0.125
ACTGATTA	0.147
TAGTCGGA	0.203
AACTCCTC	-0.268
GACTATCA	0.0818
CTTAGTAA	-0.0159
AGACATAT	0.16
CTACTCAG	0.153
CGCAGTCA	0.363
CAAAGTTC	-0.0789
AATTGAGG	-0.233
CATACTCA	0.285
GCATCACC	-0.0259
